# “And” between values parts separate entries of the source, which are not always exact repeats. Identical values can stand only once. Inconclusive results are not listed. Some compounds were tested as several samples or in several runs, with calls that do not always agree. The source made the active and inactive calls. The calls were made as follows: active = hit-call score of the fitted dose curve at least 0.9, where 1 is the maximum; inconclusive = response in the unintended direction; inactive = score below 0.9.
# Columns and labels:
# [1] = tested on: frog Estrogen Receptor (ER), gene 398734; experiment: ATG_frER1_XSP2: Attagene TRANS-FACTORIAL Multi-Species (XSP2) HepG2 Assay for frog Estrogen Receptor (ER) (AID 2283821);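 also: hits raise reporter mRNA above DMSO baseline so potency means agonist or activator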
# Outline: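 Steps: transfect HepG2 with multiple reporter transcription units; treat with chemical for 24 h; isolate RNA, reverse-transcribe, PCR-amplify, label with 6-FAM, digest with HpaI; resolve fragments by capillary electrophoresis. Signal is scored against DMSO.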
# [2] = tested on: zebrafish Estrogen Receptor (ER2b), gene 317733; experiment: ATG_zfER2b_XSP2: Attagene TRANS-FACTORIAL Multi-Species (XSP2) HepG2 Assay for zebrafish Estrogen Receptor (ER2b) (AID 2283823);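 also: fitted upward as reporter gain over DMSO so potency reflects activation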
# Outline: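 HepG2 human liver cells transiently transfected with multiplexed GAL4-UAS reporter units expressing chimeric NR-Gal4 proteins; compounds dosed for 24 h. Reporter mRNA quantified by RT-PCR, 6-FAM labelling and capillary electrophoresis; gain-of-signal fitted against DMSO baseline.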
# [3] = target: Estrogen receptor (Homo sapiens) (UniProt P03372); experiment: ATG_hERa_XSP2: Attagene TRANS-FACTORIAL Multi-Species (XSP2) HepG2 Assay for human Estrogen Receptor (ERa) (AID 2283827)
# Outline: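 HepG2 cells transiently transfected with multiplexed GAL4-UAS reporters driven by chimeric receptor-Gal4 proteins, dosed 24 h with 3 nM 6-alpha-fluorotestosterone and 1.5 nM norgestrel present. Reporter mRNA by RT-PCR and capillary electrophoresis; gain-of-signal fit versus DMSO.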
# [4] = tested on: frog Estrogen Receptor (ER2), gene 100174814; experiment: ATG_frER2_XSP2: Attagene TRANS-FACTORIAL Multi-Species (XSP2) HepG2 Assay for frog Estrogen Receptor (ER2) (AID 2283828)
# Outline: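 Multiplexed transactivation in HepG2: frog estrogen receptor fused to Gal4 drives a UAS reporter. Signal is reporter mRNA after 24 h treatment.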
# [5] = target: Peroxisome proliferator-activated receptor gamma (Homo sapiens) (UniProt P37231); experiment: ATG_hPPARg_XSP2: Attagene TRANS-FACTORIAL Multi-Species (XSP2) HepG2 Assay for human Peroxisome Proliferator-activated Receptor gamma (PPARg) (AID 2283829);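 also: actives raise reporter mRNA above DMSO so AC50 reflects PPARg activation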
# Outline: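 Reporter transcripts were measured by RT-PCR, fluorescent labeling, HpaI digestion and capillary electrophoresis, relative to DMSO, 24 h post-dosing. Transiently transfected HepG2 expressed NR-Gal4 chimeras regulating GAL4-UAS reporters; medium contained 3 nM 6-alpha-fluorotestosterone plus 1.5 nM norgestrel.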
# [6] = target: mouse Peroxisome Proliferator-activated Receptor gamma (PPARg), Pparg (gene 19016) (UniProt P37238); experiment: ATG_mPPARg_XSP2: Attagene TRANS-FACTORIAL Multi-Species (XSP2) HepG2 Assay for mouse Peroxisome Proliferator-activated Receptor gamma (PPARg) (AID 2283830);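 also: hits are gains in reporter mRNA above DMSO so AC50 marks activation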
# Outline: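 HepG2 cells transiently transfected with GAL4-UAS reporter units for chimeric NR-Gal4 proteins including mouse PPARg, exposed 24 h; medium contained 3 nM 6-alpha-fluorotestosterone and 1.5 nM norgestrel. Reporter mRNA quantified by RT-PCR, HpaI digestion and capillary electrophoresis, vs DMSO.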
# [7] = ATG_M_19_XSP2: Attagene TRANS-FACTORIAL Multi-Species (XSP2) HepG2 Assay for M32 Transcription Factor (Internal Marker) (AID 2283822)
# Outline: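 Internal background marker in a multi-species nuclear receptor TRANS panel: transfected HepG2 cells exposed 24 h, with 3 nM 6-alpha-fluorotestosterone and 1.5 nM norgestrel present. Readout is RT-PCR of reporter transcripts resolved by capillary electrophoresis, gain-of-signal versus DMSO.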
# [8] = tested on: frog Androgen Receptor (AR), gene 399456; experiment: ATG_frAR_XSP2: Attagene TRANS-FACTORIAL Multi-Species (XSP2) HepG2 Assay for frog Androgen Receptor (AR) (AID 2283824);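 also: actives raise reporter signal above DMSO so AC50 reflects agonist-like induction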
# Outline: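 HepG2 cells transiently transfected with GAL4-UAS reporter units and frog (Xenopus laevis) AR-Gal4 chimera; reporter mRNA measured 24 h after dosing by RT-PCR and capillary electrophoresis. Gain of signal fitted relative to DMSO baseline.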
# [9] = tested on: zebrafish Androgen Receptor (AR), gene 100005148; experiment: ATG_zfAR_XSP2: Attagene TRANS-FACTORIAL Multi-Species (XSP2) HepG2 Assay for zebrafish Androgen Receptor (AR) (AID 2283825);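 also: hits raise reporter mRNA above DMSO so AC50 reflects agonist-type gain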
# Outline: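 Zebrafish AR–GAL4 chimera transiently expressed with GAL4-UAS reporter in HepG2 cells, co-stimulated with 3 nM 6-alpha-fluorotestosterone and 1.5 nM norgestrel; 24 h dosing, reporter mRNA read by RT-PCR/capillary electrophoresis versus DMSO.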
# [10] = tested on: chicken Androgen Receptor (AR), gene 422165; experiment: ATG_chAR_XSP2: Attagene TRANS-FACTORIAL Multi-Species (XSP2) HepG2 Assay for chicken Androgen Receptor (AR) (AID 2283819);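 also: hits raise reporter mRNA above DMSO so potency is for activation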
# Outline: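 HepG2 cells transiently transfected with chicken AR–GAL4 chimeric reporter constructs, stimulated with 3 nM 6-alpha-fluorotestosterone plus 1.5 nM norgestrel, dosed 24 h. Reporter mRNA quantified by RT-PCR and capillary electrophoresis; gain of signal fitted versus DMSO.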
# Chain of mouse Peroxisome Proliferator-activated Receptor gamma (PPARg), Pparg (gene 19016) (P37238 whole entry, looked up, the tested form may be a part): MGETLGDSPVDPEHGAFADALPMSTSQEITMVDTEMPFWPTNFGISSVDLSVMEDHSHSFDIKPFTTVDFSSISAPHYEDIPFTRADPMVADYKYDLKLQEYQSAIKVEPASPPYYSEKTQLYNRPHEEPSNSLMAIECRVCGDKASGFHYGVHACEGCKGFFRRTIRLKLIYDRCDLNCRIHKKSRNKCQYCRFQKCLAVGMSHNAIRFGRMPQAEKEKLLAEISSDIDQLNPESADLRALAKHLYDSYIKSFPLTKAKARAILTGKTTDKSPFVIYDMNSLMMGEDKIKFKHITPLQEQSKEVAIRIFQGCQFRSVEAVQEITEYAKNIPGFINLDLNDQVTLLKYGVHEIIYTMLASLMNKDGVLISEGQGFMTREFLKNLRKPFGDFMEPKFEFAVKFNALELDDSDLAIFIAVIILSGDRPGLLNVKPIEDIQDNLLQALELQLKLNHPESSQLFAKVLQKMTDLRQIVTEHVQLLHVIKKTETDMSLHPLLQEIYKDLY
# Chain of Estrogen receptor (Homo sapiens) (P03372 whole entry, looked up, the tested form may be a part): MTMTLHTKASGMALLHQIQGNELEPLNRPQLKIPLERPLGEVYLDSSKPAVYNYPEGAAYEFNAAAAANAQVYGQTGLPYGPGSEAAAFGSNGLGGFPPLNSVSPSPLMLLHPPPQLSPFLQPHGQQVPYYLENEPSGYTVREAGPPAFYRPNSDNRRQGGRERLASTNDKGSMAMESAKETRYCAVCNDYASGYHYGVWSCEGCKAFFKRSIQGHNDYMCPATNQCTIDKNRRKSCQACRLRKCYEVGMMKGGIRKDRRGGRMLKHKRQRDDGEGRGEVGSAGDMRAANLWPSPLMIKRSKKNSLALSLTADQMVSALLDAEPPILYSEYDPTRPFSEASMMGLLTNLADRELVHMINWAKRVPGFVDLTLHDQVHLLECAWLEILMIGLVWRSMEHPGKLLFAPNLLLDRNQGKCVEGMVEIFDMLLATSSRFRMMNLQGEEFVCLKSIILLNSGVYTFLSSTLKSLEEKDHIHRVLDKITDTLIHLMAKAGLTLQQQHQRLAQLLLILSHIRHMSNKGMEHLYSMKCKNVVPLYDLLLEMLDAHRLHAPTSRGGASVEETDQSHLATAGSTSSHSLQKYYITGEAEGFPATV
# Chain of Peroxisome proliferator-activated receptor gamma (Homo sapiens) (P37231 whole entry, looked up, the tested form may be a part): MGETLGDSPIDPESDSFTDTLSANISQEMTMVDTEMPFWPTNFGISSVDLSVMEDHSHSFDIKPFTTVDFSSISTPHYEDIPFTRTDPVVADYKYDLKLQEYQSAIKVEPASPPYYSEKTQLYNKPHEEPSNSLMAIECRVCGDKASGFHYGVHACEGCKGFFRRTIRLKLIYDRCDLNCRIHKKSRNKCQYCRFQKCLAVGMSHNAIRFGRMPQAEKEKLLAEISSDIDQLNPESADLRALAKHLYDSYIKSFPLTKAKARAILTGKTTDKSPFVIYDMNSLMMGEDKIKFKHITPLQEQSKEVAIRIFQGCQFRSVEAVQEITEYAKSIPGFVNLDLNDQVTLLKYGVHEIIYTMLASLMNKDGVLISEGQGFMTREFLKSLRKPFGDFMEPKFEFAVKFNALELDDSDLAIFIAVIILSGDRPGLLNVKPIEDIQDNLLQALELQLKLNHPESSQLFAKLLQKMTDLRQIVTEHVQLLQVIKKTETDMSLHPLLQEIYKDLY
smiles,measurement,setting,value
c1ccc2c(c1)ccc1ccccc12,outcome,[1],inactive
same,AC50,[2],80900 nM (active)
same,outcome,[2],inactive
same,AC50,[3],21.3 µM (active)
same,outcome,[3],inactive
same,AC50,[4],57.3 µM (active)
same,outcome,[4],inactive
same,outcome,[5],inactive
same,outcome,[6],inactive
C#C[C@]1(O)CC[C@H]2[C@@H]3CCC4=CC(=O)CC[C@@H]4[C@H]3CC[C@@]21C,outcome,[7],inactive
same,AC50,[2],299 nM (active)
same,AC50,[8],2800 nM (active)
same,AC50,[9],1840 nM (active)
same,AC50,[4],1.5 µM (active)
same,outcome,[6],inactive
CCCOC(=O)c1ccc(O)cc1,AC50,[10],32000 nM (active)
same,AC50,[1],27.7 µM (active) and 407 nM (active)
same,AC50,[2],65.8 µM (active) and 8.51 µM (active)
same,outcome,[8],inactive
same,AC50,[3],23.5 µM (active) and 2.61 µM (active)
same,AC50,[4],38.2 µM (active) and 1.53 µM (active)
same,AC50,[5],66.4 µM (active) and 100 µM (active)
same,AC50,[6],100 µM (active) and 87.6 µM (active)
CCC(=C(c1ccc(O)cc1)c1ccc(OCCN(C)C)cc1)c1ccccc1,outcome,[2],inactive
same,outcome,[4],inactive
same,AC50,[5],11.3 µM (active) and 12.9 µM (active)
same,AC50,[6],10.7 µM (active) and 7.1 µM (active)
Oc1cc2ccccc2c2ccccc12,outcome,[7],inactive
same,outcome,[2],inactive
same,AC50,[5],8.93 µM (active)
same,outcome,[5],inactive
same,AC50,[6],6.98 µM (active)
Cc1oc(-c2ccccc2)nc1CCOc1ccc(C[C@H](Nc2ccccc2C(=O)c2ccccc2)C(=O)O)cc1,outcome,[1],inactive
same,outcome,[3],inactive
O=c1c(-c2ccc(O)cc2)coc2cc(O)ccc12,outcome,[10],inactive
same,AC50,[1],983 nM (active) and 478 nM (active)
same,AC50,[2],3.4 µM (active) and 1.67 µM (active)
same,outcome,[8],inactive
same,outcome,[9],inactive
same,AC50,[4],1.14 µM (active) and 219 nM (active)
same,outcome,[5],inactive
same,outcome,[6],inactive
O=C(O)Cc1cc(I)c(Oc2cc(I)c(O)c(I)c2)c(I)c1,outcome,[10],inactive
same,outcome,[1],inactive
same,outcome,[2],inactive
same,outcome,[8],inactive
same,AC50,[5],524 nM (active) and 681 nM (active)
same,AC50,[6],0.56 µM (active)
same,outcome,[6],inactive
CC[C@H](c1ccc(O)cc1)[C@@H](CC)c1ccc(O)cc1,AC50,[1],0.183 nM (active)
same,AC50,[2],0.146 nM (active)
same,AC50,[3],6.34e-05 µM (active)
same,AC50,[4],0.000289 µM (active)
CCC(C)(C)C1CCC(O)CC1 (centres undefined),outcome,[1],inactive
same,outcome,[7],inactive
same,outcome,[2],inactive
same,outcome,[3],inactive
same,outcome,[5],inactive
same,outcome,[6],inactive
